# Bioassay records deposited in PubChem by several laboratories.
# FAS-TE inh: blocks the thioesterase domain of human fatty acid synthase; inhibition, % at 15 µM; AID 602261; recombinant FAS-TE, OMFH fluorogenic substrate, fluorescence endpoint; 360,000 tested, 0.67% active;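 active = compounds whose normalised, plate-corrected inhibition of enzyme fluorescence in the single-dose primary screen is 50% or more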;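 note: 0% = DMSO with enzyme and 100% = substrate without enzyme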
# H9c2 protect: modulators protecting cardiomyocytes from myocardial damage. H9c2 cardiomyocytes, H2O2 injury protection, ATPLite, 2 h. 360,000 tested, 0.63% active. protection from H2O2 cell death, % at 20 µM;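 active = compounds giving at least 50% protection of heart cells from peroxide-induced death in the single-dose screen, raw or plate-pattern-corrected value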;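 note: 0% = DMSO wells with peroxide and 100% = DMSO wells without peroxide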
# PLC-beta3 inh: PLC-beta3 (human) inhibition, primary screen; Q01970; Purified PLC-beta3, fluorogenic substrate, fluorescence; inhibition, % at 12.2 µM; 370,000 tested, 0.18% active; AID 720704; in the data active = inhibition above about 11%;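 note: 0% = median of compound wells on plate and 100% = full blocker control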
# PLCg1 inh: inhibitors of human phospholipase C gamma1 | 370,000 tested, 0.84% active | AID 720700 | purified PLC-gamma1, fluorogenic substrate, fluorescence | inhibition, % at 12.2 µM | P19174; in the data active = inhibition above about 9.5%
# * = called active by the depositor; i = inactive; · = no result shown; ! = not active in a repeat. Hits are enriched below; roughly 2.2% of the tested compounds scored in any of these assays.
SMILES,FAS-TE inh,H9c2 protect,PLC-beta3 inh,PLCg1 inh
COc1ccc(OCC(O)Cn2c(Br)nc3c2c(=O)[nH]c(=O)n3C)cc1 (stereo unspecified),-7,54*,-5,-4
CCN(C(=O)CSc1n[nH]c(-c2ccccc2)n1)c1c(N)n(Cc2ccccc2)c(=O)[nH]c1=O,-4,0,-3,4
COc1cccc(/C=N/Nc2ncnc3c2ncn3Cc2ccccc2)c1O,7,60*,-19,-17
CC(Sc1nnc(-c2ccccc2)c(-c2ccccc2)n1)C(=O)NCC1CCCO1 (stereo unspecified),-9,1,-1,12*
COC(=O)CNC(=O)C1Cc2ccccc2CN1S(=O)(=O)c1ccc(F)cc1 (stereo unspecified),-5,-2,-1,9.6*
CCOC(=O)c1c(NC(C)=O)sc2c(OCCN(CC)CC)c(Br)ccc12,12,1,-10,-9
COc1ccc(CNn2c(-c3cccs3)nc3ccccc3c2=O)cc1OC,16,67*,-10,-7
CC(C)Cn1c(N)c(C(=O)CSc2nc3ccccc3n2C)c(=O)n(C)c1=O,-8,1,3,1
CC1Cc2ccccc2C(=O)N1 (stereo unspecified),-14,97*,0,3
O=C(COC(=O)CCc1nc2ccccc2c(=O)[nH]1)NCc1ccc(F)cc1,-5,50*,-13,-5
COc1ccccc1C(=O)COC(=O)Cn1[nH]c(=O)c2ccccc2c1=O,-6,53*,-4,1
C=CCn1cnc2c(c1=O)c1nc3ccccc3nc1n2/N=C/c1cc(OC)c(OC)c(OC)c1,13,65*,-5,-3
COc1cc2c(c(O)c1OC)C1Cc3ccc(OC)c(OC)c3CN1CC2 (stereo unspecified),1,4,-25,-21
COc1ccc(N(CC(=O)NC2CCCC2)S(=O)(=O)c2c(C)[nH]c(=O)[nH]c2=O)cc1,-9,22,1,3
Cn1cc(C(=O)c2ccc(Cl)cc2Cl)cc1C(=O)N/N=C(\N)COc1ccc(F)cc1,7,37,3,0
Cc1nn(-c2ccccc2)c(Cl)c1C(=O)NNC(=O)c1ccccc1O,-3,57*,-7,2
COc1ccc(N(CC(=O)Nc2ccc3c(c2)OCO3)S(=O)(=O)c2ccccc2)c(OC)c1,23,54*,5,4
Cc1cc(NC(=O)Cc2ccccc2)nc2c1c(=O)oc1ccccc12,3,-1,-1,-4
CC1(C(=O)NS(=O)(=O)C2CC2)CCN(C(=O)c2cccc(OC(F)(F)F)c2)C1 (stereo unspecified),-5,3,-1,1
COc1cc(OC)c(-c2nn3c(-c4ccco4)nnc3s2)cc1OC,-4,74*,-168,-121
CNC(=O)c1ccc(-c2sc3nc(N4CCOCC4)c4c(c3c2N)CCCC4)o1,6,80*,i,i
COC(=O)c1cccc(NC(=O)c2ccc[n+]([O-])c2)c1,-3,0,0,11*
Cc1ccccc1S(=O)(=O)N1C[C@@H]2C(C(=O)C[C@@H]3C(=O)N(C)C(=O)[C@@H]32)[C@@H]1c1ccc(Cl)cc1 (stereo partly specified),·,·,-17,-10
CC(=O)c1cccc(Nc2nc(-c3sc(N)nc3C)cs2)c1,-6,70*,-20,-11
Cc1ccc(S(=O)(=O)n2ccc(-c3c(-c4ccccc4)noc3C)n2)cc1,·,·,0,1
SMILES,FAS-TE inh,H9c2 protect,PLC-beta3 inh,PLCg1 inh
CN(C)S(=O)(=O)n1cc(/C=C(\NC(=O)c2ccccc2F)C(=O)NCCN2CCOCC2)c2ccccc21,-2,75*,1,2
C[C@@H]1CN([C@H](C)CO)C(=O)CCCn2cc(nn2)CO[C@H]1CN(C)C(=O)Nc1ccc(C(C)(C)C)cc1,-4,2,0,-1
O=C(c1cc(=O)[nH]c2ccccc12)N(Cc1nnc(-c2ccccc2Cl)o1)C1CC1,-5,4,-76,-63
C[C@H]1[C@@H](OC(=O)Nc2ccc(Cl)cc2)CC[C@@]23CCCN2C(=O)CCC[C@@H]13,·,·,-1,-2
Cc1ccc2[nH]c(=O)c(C3C(C#N)=C(N)Oc4c3ccc3cccnc43)cc2c1 (stereo unspecified),10,64*,-65,-50
CC[C@H]1C=C[C@@H](C(C(=O)OC)C(=O)OC)CN1C(C)=O,-8,41,4,25*
CC(C)C(=O)N[C@H]1[C@H](O)CCC[C@]12C(=O)N(Cc1ccccc1)c1ccccc12,·,·,1,1
O=C1[C@H]2[C@@H](c3ccc(Cl)cc3)N3C(=O)N(c4cccc(Cl)c4)C(=O)[C@@]3(Cc3ccccc3)[C@H]2C(=O)N1C1CCCCC1,94*,-9,-1,2
Nc1[nH]c(C(=O)c2ccc(Cl)cc2)c(-c2ccc(Br)cc2)c1C(=O)NCc1ccc(Cl)cc1Cl,·,·,-2,-4
O=C(N/N=C\c1cn(-c2ccccc2)nc1-c1ccccc1)c1ccc2c(c1)OCO2,24,52*,1,7
C=CC[C@H]1C=C[C@@H](C(C(=O)OC)C(=O)OC)CN1C(C)=O,-4,37,-2,20*
N#C/C(=C\c1ccc(O)c(O)c1)C(=O)NCCc1ccccc1,2,77*,-20,-12
O=C(CSc1nnc(-c2ccccc2)n1-c1ccc(Cl)cc1)c1ccccc1Br,·,·,-2,-2
O=C(NCc1ccccc1)/C(=C/c1ccc([N+](=O)[O-])cc1)NC(=O)c1ccco1,15,4,-19,-6
Cc1ccc2nc(SCc3ccc([N+](=O)[O-])cc3)[nH]c2c1,58*,-10,-1,0
CN(C)S(=O)(=O)c1ccc2c(c1)C(=NO)c1cc(S(=O)(=O)N(C)C)ccc1-2,-63,1,-25,-8
CCOC(=O)C(Cc1ccc(NC(=O)/C(=C/c2ccc(OC(C)=O)cc2)NC(C)=O)cc1)N1C(=O)c2ccccc2C1=O (stereo unspecified),2,59*,1,1
COc1cc(OC)cc(-c2cc3nc(C)c(CCC(=O)Nc4nc(C)cs4)c(C)n3n2)c1,2,64*,-14,-10
C[C@@H]1C(c2ccccc2)=NN(c2ccc(Br)cc2)[C@H]1C(=O)N1CCOC1=O,40,-4,-315,-206
CCC1(C)Cc2c(sc3nc(NN)n(C)c(=O)c23)CO1 (stereo unspecified),0,51*,-15,-15
Oc1ccc(C2C[C@H]3CC[C@@H]2C3)cc1O (stereo partly specified),-3,31,-10,-4
Cc1ccc(NC(=O)COC(=O)C2CCC2)cc1S(=O)(=O)N1CCOCC1,1,0,1,0
N#Cc1c(-c2cccs2)cc(-c2cccnc2)nc1N,-2,73*,-300,-222
O=C(C(=O)N1CCN(C(=O)C2CCCC2)CC1)c1cccc(C(F)(F)F)c1,·,·,5,4
CCOC(=O)C[C@H]1c2cc(F)ccc2S(=O)(=O)N1C1CCCC1,-9,5,-2,4
SMILES,FAS-TE inh,H9c2 protect,PLC-beta3 inh,PLCg1 inh
COc1ccccc1NC(=O)c1ccc(NC(=O)Cc2n[nH]c(=O)c3ccccc23)cc1,0,70*,-7,0
Cc1[nH]n(-c2ccccc2)c(=O)c1C=Nc1ccc2[nH]c(=O)[nH]c2c1,-8,55*,0,4
COc1ccccc1NS(=O)(=O)c1ccc2oc(SCC(=O)N3CCNC3=O)nc2c1,1,54*,2,-1
CCOC(=O)c1ccccc1NC(=O)c1cn(-c2ccc(OC)cc2)c(=O)c2ccccc12,26,18,-4,3
CCc1ccc(OC(=O)Cc2ccc(OC)c(S(=O)(=O)N3CCOCC3)c2)cc1,22,0,-9,-1
Cn1c(=O)c2c(nc(Br)n2Cc2ccccc2Cl)n(C)c1=O,-3,-4,0,0
Cc1ccc2nc(SCc3nc4ccccc4c(=O)[nH]3)[nH]c2c1,-6,58*,-40,-31
